DT40 TDP1 CPT: qHTS for Inhibitors of human tyrosyl-DNA phosphodiesterase 1 (TDP1): qHTS in cells in presence of CPT; chicken DT40 Tdp1-/-;hTDP1 cells + 20 nM CPT, ATP luminescence, 48 h; Potency, µM (top dose mostly 46.2 µM), most hits filed as inhibitors; hit rate 12% among 420,000; AID 686979, 2013; further: nearly all actives have a fitted effect of over 55% in size
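Chicken DT40 Tdp1-/- cells stably complemented with human TDP1 were seeded at 400 cells/well in medium containing 20 nM camptothecin, exposed to pin-transferred compounds, and grown at 37 °C for at least 48 hr. Viability was read as ATP luminescence.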
IL1B secr inh: qHTS for Inhibitors of Inflammasome Signaling: IL-1-beta AlphaLISA Primary Screen; THP-1 LPS/ATP IL-1B secretion, AlphaLISA, 16 h; hits give low values; activity change, % at 57.5 µM; hit rate 4.7% among 360,000; AID 743279, 2014; in the data active means activity change below about -50%; inconclusive means mostly about -30% to -49%
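Secreted IL-1B measured by AlphaLISA bead assay after 16 h compound exposure of THP-1 cells; compounds (final up to 57.5 uM) added 1 h before LPS (250 ng/mL) and ATP (1.25 mM) stimulation; lower signal means less secretion.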
HT1080 IDH1KD tx: qHTS for induction of synthetic lethality in tumor cells producing 2HG: qHTS for the HT-1080-IDH1KD cell line | hit rate 2% among 360,000 | HT-1080 IDH1 knockdown viability, ATP luminescence, 48 h | Potency, µM (titrated, usually from 46.1 µM), actives largely listed as cytotoxic
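After a 2 h attachment period, IDH1KD HT-1080 cells took pin-transferred compound for 48 h at 37 °C; ATP-based luminescence after 10 min room-temperature reagent incubation reported viability.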
TDP1 cell noCPT: qHTS for Inhibitors of human tyrosyl-DNA phosphodiesterase 1 (TDP1): qHTS in cells in absence of CPT. hit rate 15% among 420,000. Potency, µM (top dose mostly 46.2 µM), hits mostly inhibitors. DT40 Tdp1-/- hTDP1 cells, no CPT, ATP luminescence, 48 h; further: nearly all actives have a fitted effect of over 55% in size
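Seeded 400 DT40-hTDP1 cells/well (vehicle DMSO, no 20 nM CPT); pinned compounds; ≥48 hr at 37 °C; CellTiter-Glo luminescence as viability measure.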
HT1080NT lethal: qHTS for induction of synthetic lethality in tumor cells producing 2HG: qHTS for the HT-1080-NT fibrosarcoma cell line; HT-1080-NT fibrosarcoma viability, CellTiter-Glo ATP luminescence, 48 h; Potency, µM (doses to about 46.1 µM), hits mostly cytotoxic; hit rate 1.6% among 360,000;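 further: NT is the 2HG producing partner of a matched IDH1 knockdown line; nearly all actives have a fitted effect of over 55% in size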
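750 cells/well, RPMI + 5% FBS; 2 h settle, compound pin-transfer, 48 h at 37 degrees C. CellTiter-Glo 10 min RT, luminescence. Normalized to DMSO and media-only wells.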
ELG1 DNA repair: qHTS screen for small molecules that inhibit ELG1-dependent DNA repair in human embryonic kidney (HEK293T) cells expressing luciferase-tagged ELG1. HEK293T ELG1-luciferase reporter, luminescence, 16 h; DNA damage induced by 5-fluorouridine. hit rate 2.3% among 330,000. Potency, µM (doses to about 46.1 µM), hits mostly inhibitors. AID 504467, 2011; further: nearly all actives have a fitted effect of over 55% in size
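Quantitative HTS, concentration-response format. 2,000 cells/well co-treated with 5-fluorouridine and compound, 16 hr in 5% CO2 at 37 °C; ONE-Glo luminescence read after 30 min.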
Numbers stand for hits; – = inactive; ? = inconclusive; · = not tested or not shown; [ ] = remark or other dose. The list is not random: actives were taken first. Their share in the collection is about 19%. Unless noted, the call rests on the fitted dose curve; in most records, active means well fitted curve in the direction sought with a large enough effect; inconclusive means small, poorly fitted or top-dose-only effect, or another doubt; inactive means no such curve, though single readings can be large; an effect the other way counts as inactive or inconclusive.

SMILES	DT40 TDP1 CPT	IL1B secr inh	HT1080 IDH1KD tx	TDP1 cell noCPT	HT1080NT lethal	ELG1 DNA repair
O=C(NCc1ccccn1)c1ccc(Cl)c(S(=O)(=O)NCc2ccccc2)c1	–	–	–	–	–	–
CC(=O)c1cccc(NC(=O)c2sc3nc4n(c(=O)c3c2C)CCCCC4)c1	?	–	–	23µM	–	?
CCN(CC)c1c(C)nc2ccc(C(=O)NCc3ccc4c(c3)OCO4)cn12	–	–	–	?	–	·
CCc1ccc(OCC(=O)c2c(O)c3ccccc3oc2=O)cc1	?	–	–	23µM	–	–
Cc1cc(C)cc(OCC(=O)NCC2(N(C)C)CCCCC2)c1	–	·	·	–	·	·
COc1cccc(C(C)(O)c2nc(-c3ccccc3C)cs2)c1 (stereo not drawn)	?	–	?	?	?	·
CCN(CC)c1cc(CS(=O)c2ccccc2)nc(-c2ccccc2)n1 (stereo not drawn)	21µM	-50	–	?	–	·
Cc1c(C(=O)N2CCN(c3ncccn3)CC2)oc2ccc(Cl)cc12	–	–	–	–	–	?
COC(=O)[C@@]12C[C@@H](CC(=O)N3CCSCC3)C(=O)N(CCc3ccc(OC)c(OC)c3)C1=CCC(C)(C)C2	?	?	–	?	–	·
CCc1ccccc1NC(=O)CSC1=C(C#N)C(c2ccc(O)c(OC)c2)C2=C(CCCC2=O)N1 (stereo not drawn)	21µM	–	–	23µM	–	–
CN(C)c1ncc2ncc(=O)n(C)c2n1	–	·	·	–	·	·
Brc1ccc(OCCCOc2cccc3cccnc23)cc1	–	–	–	–	–	?
Cc1ccc(CNS(=O)(=O)c2ccc3[nH]c4c(c3c2)CCCCC4)cc1	?	·	·	15µM	·	·
Cc1ccc(NC(=O)Cc2ccc(Cl)c(Cl)c2)cc1S(=O)(=O)N(C)C	?	–	–	23µM	–	15µM
CC(=O)c1ccccc1OCc1ccc(S(=O)(=O)Cc2ccccc2)cc1	26µM	-60	–	21µM	–	?
Cc1cc(C)c(C(=O)Nn2c(C)nc3ccccc3c2=O)cc1C	?	–	–	–	–	–
CCC(C)NC(=O)c1ccc(NC(=O)CC2SC(N3CCCC3)=NC2=O)cc1 (stereo not drawn)	–	–	–	–	–	–
COc1cccc(NC(=O)C2CCN(C(=O)[C@@H]3Cc4ccccc4CN3C(=O)OC(C)(C)C)CC2)c1	–	–	–	?	–	?
CCOc1ccc2nc(NC(=O)Cc3cccs3)sc2c1	18.4µM	?	–	?	–	?
COCCCN(C(=O)c1ccccc1)c1nc(-c2ccc(OC)cc2)cs1	18µM	–	–	16µM	–	?
CSc1nc(N2CCN(Cc3ccc4c(c3)OCO4)CC2)c2ccccc2n1	?	–	–	?	–	?
CCOC(=O)c1c(C)nc2c(c1-c1ccc(OC)cc1)C(=O)CC(C)(C)C2	?	–	–	?	–	?
COc1ccc(S(=O)(=O)NN(C)c2nc(C(F)(F)F)nc3ccccc23)cc1	?	–	16µM	?	21µM	?
CC(C)N(C(C)C)S(=O)(=O)c1ccc(Cl)nc1	–	–	–	–	–	–
COc1cc(OC)c2nc(-c3cc4c(c(OC)c3)OCCN(C(=O)CC3NC(=O)c5ccccc53)C4)cc(C)c2c1 (stereo not drawn)	?	·	·	23µM	·	·
SMILES	DT40 TDP1 CPT	IL1B secr inh	HT1080 IDH1KD tx	TDP1 cell noCPT	HT1080NT lethal	ELG1 DNA repair
CCOc1ccc(CN(C)CC(=O)Nc2ccc3c(c2)CCC3)cc1OC	?	–	–	16µM	–	16µM
OC(c1nc2ccccc2[nH]1)C(O)c1nc2ccccc2[nH]1 (stereo not drawn)	–	–	–	–	–	–
CCN(CC)S(=O)(=O)c1ccc(Cl)c(NC(=O)COC(=O)c2c(C)noc2C)c1	?	–	–	21µM	–	18µM
Cc1cc(=O)oc(C)c1C(=O)Nc1ccc(F)cc1	–	–	–	–	–	–
Cc1cc(C)nc(-n2nc(C)cc2NC(=O)CN2CCCC2)n1	–	–	–	–	–	–
COc1ccc(-c2ccc(OC)c(OC)c2OC)c(OC)c1OC	?	–	–	?	–	·
Cc1ccc(S(=O)(=O)N(C)CC(=O)Nc2nc3ccccc3s2)cc1	16µM	–	–	21µM	–	?
COc1ccc(/C=C(/NC(=O)c2cccc([N+](=O)[O-])c2)C(=O)O)cc1	–	–	–	–	–	–
COc1cc(NC(=O)c2cccc(C)c2)c(OC)cc1NC(=O)CN1CCCCC1	?	-62	–	16µM	–	?
CCc1ccccc1NC(=O)CNC(=O)c1cc(C2CC2)nn1-c1ccccc1	?	–	–	–	–	?
O=C(CCn1cnc2onc(-c3ccc(F)cc3)c2c1=O)Nc1cccc(C(F)(F)F)c1	16.4µM	·	·	16.4µM	·	·
C[C@H](CO)N1C[C@H](C)[C@@H](CN(C)C(=O)C2CCOCC2)Oc2ncc(Br)cc2C1=O	–	–	–	–	–	·
COc1cc(Br)cc(CNc2ccc(F)c([N+](=O)[O-])c2)c1O	?	-94.7	?	?	–	–
COc1ccc(NS(=O)(=O)c2cccc(NC(=O)c3ccc(S(=O)(=O)N4CCCCCC4)cc3)c2)cc1	3.66µM	–	?	2.59µM	?	?
CCc1nc2c(OCC(=O)C(C)(C)C)cccn2c1N(C=O)Cc1ccccc1	–	–	–	–	–	·
Cc1cc(N2CCN(C)CC2)nc2ccc(NC(=S)NCCCN3CCN(C)CC3)cc12	?	–	–	?	–	–
Cc1ccccc1NC(=O)N1CCCC(c2nc(-c3ccc(F)cc3)no2)C1 (stereo not drawn)	?	–	–	–	–	?
COc1ccccc1N1CCN(C(=O)/C=C/c2c(Cl)nc3ccccn23)CC1	10µM	-61	–	4.6µM	–	?
COc1cccc(CN(C)Cc2cc(=O)oc3c(C)c(C)ccc23)c1	13µM	–	–	?	–	?

Source: PubChem BioAssay
